Rows were chosen to be rich in hits. Some 7.9% of all compounds tested hit in one or more screens of this group.
KB-V1 MDR tox: KB-V1 MDR subline cytotoxicity; KB-V1 MDR cells viability, CellTiter-Glo, 72 h; Potency, µM (top dose mostly 46.1 µM), most hits filed as cytotoxic; hit rate 3.4% among 400,000; AID 1347076; note: % is set by controls: 0 for no effect and ±100 for the full control effect; nearly all actives have a fitted effect of over 60% in size
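In this primary screen, KB-V1 cells overexpressing P-gp are incubated with library compounds (lowest to highest concentration) for 72 h at 37 degrees C before a luminescent ATP viability read.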
HT1080-NT tox: kills 2HG-producing HT-1080-NT fibrosarcoma cells; hit rate 1.6% among 360,000; Potency, µM (titrated, usually from 46.1 µM), for inactives: top-dose activity, negative = less viability, most hits filed as cytotoxic; HT-1080-NT fibrosarcoma viability, CellTiter-Glo ATP luminescence, 48 h;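 note: NT is the 2HG producing partner of a matched IDH1 knockdown line; 0% = DMSO-treated cells and -100% = media-only wells without cells; nearly all actives have a fitted effect of over 55% in size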
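Compounds were tested in concentration-response format on HT-1080-NT cells for 48 hours at 37 degrees C. Cell viability came from CellTiter-Glo luminescence; curves were classified by r2, response magnitude and activity.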
SW480 rereplic: inducers of DNA re-replication in SW480 colon cancer cells | AID 624297 | hit rate 1.8% among 340,000 | SW480 DNA re-replication, Hoechst DNA content imaging, 48 h | Potency, µM (doses to about 46.1 µM), for inactives: at the highest dose re-replication activation, hits mostly activators; note: % of control where 0% means no effect; nearly all actives have a fitted effect of over 55% in size
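SW480 cells exposed to compounds for 48 hr at 37 C, 5% CO2, then Hoechst-stained 40 min. Nuclear DNA content imaged by fluorescence scanning (405 nm excitation, 500-530 nm emission); re-replication scored as increased high-intensity nuclei.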
HT1080 IDH1KD tx: kills HT-1080 cells with IDH1 knockdown | HT-1080 IDH1 knockdown viability, ATP luminescence, 48 h | Potency, µM (titrated, usually from 46.1 µM), for the others: at the highest dose activity, negative = toxicity, most hits filed as cytotoxic | hit rate 2% among 360,000;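 note: 0% = DMSO wells and -100% = cell-free medium wells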
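Viability of IDH1-knockdown HT-1080 fibrosarcoma cells was assessed by CellTiter-Glo after 48 h at 37 °C with titrated compound; concentration-effect curves were classified by fit quality and response size.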
MCF10A rerep: inducers of DNA re-replication in MCF 10A breast cells; MCF 10A DNA re-replication, Hoechst nuclear intensity, 48 h; Potency, µM (top dose mostly 46.1 µM), inactives show at the highest dose activity, positive = re-replication, hits mostly activators; hit rate 2.9% among 350,000; note: % of control where 0% means no effect; nearly all actives have a fitted effect of over 50% in size
KB-3-1 tox: KB-3-1 parental cell cytotoxicity; KB-3-1 viability, CellTiter-Glo ATP luminescence, 72 h; Potency, µM (doses to about 46.1 µM), actives largely listed as cytotoxic; hit rate 1.4% among 400,000; note: % is set by controls: 0 for no effect and ±100 for the full control effect; nearly all actives have a fitted effect of over 60% in size
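Cytotoxicity in the drug-sensitive parental line KB-3-1 was scored as loss of CellTiter-Glo luminescence following 72 h incubation with compound. Values come from curve fitting of normalized concentration-response data.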
Active calls of the source: *; i = inactive; ? = inconclusive; · = no result given; [ ] = another dose, or the depositor's remark. Calls come from the whole dose curve; as a rule, active = well fitted curve in the direction sought with a large enough effect; inconclusive = small, poorly fitted or top-dose-only effect, or another doubt; inactive = no such curve, though single readings can be large; an effect the other way counts as inactive or inconclusive. Potency is the fitted concentration of half-maximal effect.

SMILES	KB-V1 MDR tox	HT1080-NT tox	SW480 rereplic	HT1080 IDH1KD tx	MCF10A rerep	KB-3-1 tox
CC(C)(C)N(Cc1ccccc1)C(=O)COC(=O)c1ccccc1SCC(=O)N1CCCC1	21µM*	-6%	-22%	-1%	-16%	i
CCCCCC(O)(c1ccc(OCC)cc1)C(CN1CCOCC1)c1ccccc1 (stereo unspecified)	?	?	26µM*	16µM*	?	?
C[C@@H]1CCC[C@]2(O[C@H](CCO)C[C@H](O)[C@H]2O)O1	i	-1%	-3%	-2%	-8%	i
O=C(Nc1cc(Cl)cc(Cl)c1)N[C@@H]1CC[C@@H](CCNS(=O)(=O)c2cccc(F)c2)O[C@@H]1CO	i	18µM*	·	?	·	?
COc1ccc(C2c3c(-c4ccccc4O)n[nH]c3C(=O)N2Cc2ccco2)cc1OC (stereo unspecified)	i	?	-3%	-17%	11%	i
C#CCSc1nccc(-c2nn(-c3ccc(C)cc3)ccc2=O)n1	?	-8%	35%	-23%	?	i
O=C(COC(=O)c1cccc(S(=O)(=O)N2CCCC2)c1)Nc1ccccc1C(F)(F)F	i	-1%	4.6µM*	7%	6%	i
COc1ccc(-c2cn3nc(SCC(=O)NC4CCCCC4)ccc3n2)cc1	i	-1%	8.2µM*	-1%	3.7µM*	i
CN(C)CCCN(C(=O)c1ccc(C(=O)c2ccccc2)cc1)c1nc2cc3c(cc2s1)OCO3	21µM*	?	?	?	?	?
Cc1ccc(Nc2nc(Cl)c(C=O)s2)cc1Cl	i	18µM*	?	?	18µM*	?
COc1ccccc1CNc1nc2cc(-c3ccc(OC)c(OC)c3)sc2c(=O)n1C	9.2µM*	-24%	·	-11%	·	?
COCCNC(=O)C(=O)NCC1OCCN1S(=O)(=O)c1cccs1 (stereo unspecified)	i	2%	-15%	13%	-3%	i
CC(/C=N/NC(=O)CSc1nnc(SCc2ccccc2)s1)=C\c1ccco1	i	13%	-3%	14%	?	i
Cc1ccc(S(=O)(=O)N2CCCCC2c2cccnc2)c(C)c1C (stereo unspecified)	16µM*	0%	-19%	-3%	2%	?
COc1ccccc1/C=N/NC(=O)CO	i	13%	-4%	16%	6%	i
Cc1ccc(NC(=O)CSc2nc(=O)n(CCCN3CCOCC3)c3c2CCCC3)cc1F	?	-7%	9%	-11%	?	i
CC(=O)N1/C(=C/c2ccc(N(C)C)cc2)C(=O)c2ccccc21	i	3.3µM*	2.1µM*	?	?	?
CC(=O)OC1CC(c2cc(C(C)(C)C)c(O)c(C(C)(C)C)c2)=NO1 (stereo unspecified)	?	?	15µM*	?	?	i
Cc1ccc2oc(=O)c3cnn(CC(=O)NCCCOC(C)C)c3c2c1	i	-1%	-10%	-2%	0%	?
COc1ccc(CNCC(O)COc2ccc(C(C)(C)c3ccccc3)cc2)cc1 (stereo unspecified)	?	21µM*	?	16µM*	?	?
COc1ccc(C(C[N+](=O)[O-])C2(c3ccc(OC)c(OC)c3)C(=O)c3ccccc3C2=O)cc1 (stereo unspecified)	?	?	3.3µM*	21µM*	?	?
CCCS(=O)(=O)c1c(S(=O)(=O)CCC)c2c(C)cccn2c1C(=O)OC	?	3%	?	16%	21µM*	i
Cc1ccccc1C(=O)NCC(=O)O	i	1%	-38%	12%	6%	i
Cc1cc2c3c(c1)C(C)(c1ccccc1)CC(C)(C)N3C(=O)C21C(C#N)=C(N)OC2=C1C(=O)CC(C)(C)C2 (stereo unspecified)	21µM*	-1%[9.24 µM]	18%	18µM*	?	?
CCOC(=O)Cc1csc(NC(=O)COc2ccc(C)cc2)n1	?	6%	-4%	4%	-3%	i
SMILES	KB-V1 MDR tox	HT1080-NT tox	SW480 rereplic	HT1080 IDH1KD tx	MCF10A rerep	KB-3-1 tox
O=c1c2ccccc2nc(-c2cccs2)n1-c1cccc2ccccc12	23µM*	3%	-131%	1%	22%	?
COc1ccc(C2=NN(CN3C(=O)C(=O)c4ccccc43)C(c3ccc(OC)cc3)C2)cc1 (stereo unspecified)	i	3%	5.8µM*	1%	2%	i
O=C(Cc1ccccc1)Nn1c(-c2ccccc2)nc2ccccc2c1=O	18µM*	0%	2%	15%	25%	i
CCOC(=O)/C(=C\c1ccc(Cl)cc1)c1nc2sc(C)c(C)c2c(=O)[nH]1	?	10µM*	?	12µM*	5.2µM*	?
Cc1ccc(C)c(-c2nnc(OCC(=O)Nc3cc(C)on3)c3ccccc23)c1	i	-29%	-2%[9.22 µM]	?	?	?
COc1ccc(-c2cc3c(=O)n(CC(=O)NCCCN4CCN(Cc5ccccc5)CC4)ncn3n2)cc1	i	1%	-10%	0%	-6%	i
CC(=NNC(=O)c1ccncc1)c1ccc2ccccc2c1O	?	?	2.3µM*	5.8µM*	18µM*	?
FC(F)(F)Oc1ccc(Nc2nc(N3CCOCC3)nc(N3CCOCC3)n2)cc1	i	28%	21µM*	8%	?	i
C=C(C)COc1ccc2c3c(c(=O)oc2c1OCC(=C)C)CCC3	i	-9%	?	-2%	?	i
CCOC(=O)CCC(=O)c1c(C)oc2ccc(OC)cc12	i	0%	-6%	0%	-1%	i
CC(C)(C)C(=O)Nc1nnc(-c2ccncc2)o1	i	15%	-4%	9%	-3%	i
CCOc1ccc(NC(=O)c2ccco2)c([N+](=O)[O-])c1	i	-20%	?	?	23%	i
COc1ccc(CNC(=O)CCn2c(=O)c3cccn3c3ccc(F)cc32)cc1	?	?	-26%	6%	1%	i
N#Cc1c(SCC(=O)Nc2nc3ccccc3s2)sc2c(O)cc(=O)[nH]c12	i	-1%	18µM*	2%	?	i
Clc1ccc(CSc2cnnc3ccccc23)cc1Cl	i	-12%	-10%	-13%	-16%	i
Nc1cc(S(=O)(=O)N2CCCCC2)ccc1N1CCOCC1	i	-2%	-7%[1.84 µM]	-2%	-32%	i
CN(C)C(=S)N=c1ssc(=S)n1Cc1ccccc1	?	5.8µM*	5.2µM*	8.2µM*	?	?
CSc1nnc(C(C)(C)C)c(=O)n1/N=C/c1ccccc1O	i	10%	-28%	24%	15%	i
Cc1onc(-c2ccccc2Cl)c1C(=O)Nc1cccc2cccnc12	12µM*	-26%	13%	?	8.2µM*	i
COCCNC(=O)/C(C#N)=C/c1cccc(/C=C(\C#N)C(=O)NCCOC)c1	i	?	?	?	21µM*	?

High-throughput results from PubChem.
